From PubChem BioAssay (Tox21)
Records with an inconclusive call do not appear. Where a call stands in place of a potency, no number is given. Activity calls are given as the source filed them. Unless noted, calls follow the shape of the dose curve; as a rule, active = well fitted curve in the direction sought with a large enough effect in the repeat runs; inconclusive = weak or mixed curves; inactive = no such curve, though single readings can be large; an effect the other way counts as inactive or inconclusive.

Key:
[1] = A CellTox Green Cytotoxicity Assay to monitor cytotoxicity in HEK293 cells - 32 hour (AID 1224881); also: nearly all actives have a fitted effect of over 40% in size; also: potency is read from the fitted curve at half-maximal effect
Outline: (§1)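 HEK293 cells, 600/well, were preincubated 5 hours and then exposed to compounds at 37 C for up to 40 hours. A cell-impermeant cyanine dye staining dead-cell DNA was read by fluorescence at 0, 8, 16, 24, 32 and 40 h time points.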

[2] = A CellTox Green Cytotoxicity Assay to monitor cytotoxicity in HepG2 cells - 0 hour (AID 1224882); also: nearly all actives have a fitted effect of over 35% in size
Outline: (§2)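 HepG2 cells, 600/well, preincubated 5 h with CellTox Green dye, then exposed to Tox21 compounds in DMSO at 37 C for up to 40 h. Dead-cell DNA fluorescence read at the indicated time point.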

[3] = A CellTox Green Cytotoxicity Assay to monitor cytotoxicity in HepG2 cells - 32 hour (AID 1224883); also: nearly all actives have a fitted effect of over 50% in size; also: potency is read from the fitted curve at half-maximal effect
Outline: as §2

[4] = A CellTox Green Cytotoxicity Assay to monitor cytotoxicity in HEK293 cells - 8 hour (AID 1224884); also: nearly all actives have a fitted effect of over 35% in size; also: potency is read from the fitted curve at half-maximal effect
Outline: as §1

[5] = qHTS RealTime-Glo MT Cell Viability Assay in HepG2 cells - 16 hour (AID 1224885); also: nearly all actives have a fitted effect of over 50% in size
Outline: (§3)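 Compound treatment began 5 h after plating HepG2 cells (600/well) with NanoLuc luciferase and prosubstrate. Plates stayed at 37 C for 40 h; luminescence was captured at six time points, 0 h through 40 h.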

[6] = qHTS RealTime-Glo MT Cell Viability Assay in HEK293 cells - 24 hour (AID 1224886); also: top concentration of the series differs between compounds; nearly all actives have a fitted effect of over 50% in size
Outline: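 Quantitative high-throughput screen of the Tox21 10K library in HEK293: cells and RealTime-Glo reagents plated together, compound added at 5 h, luminescence monitored through 40 h at 37 C.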

[7] = qHTS RealTime-Glo MT Cell Viability Assay in HEK293 cells - 8 hour (AID 1224887); also: top concentration of the series differs between compounds; nearly all actives have a fitted effect of over 50% in size
Outline: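 600 cells/well were plated with the nonlytic NanoLuc/prosubstrate reagent, pre-incubated 5 h, then given 23 nL of compound in DMSO. Incubation at 37 C for 40 h, with luminescence from viable-cell-reduced substrate read repeatedly from 0 h.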

[8] = A CellTox Green Cytotoxicity Assay to monitor cytotoxicity in HEK293 cells - 16 hour (AID 1224888); also: nearly all actives have a fitted effect of over 35% in size
Outline: as §1

[9] = qHTS RealTime-Glo MT Cell Viability Assay in HepG2 cells - 0 hour (AID 1224889); also: nearly all actives have a fitted effect of over 50% in size
Outline: as §3

[10] = A CellTox Green Cytotoxicity Assay to monitor cytotoxicity in HepG2 cells - 8 hour (AID 1224890); also: nearly all actives have a fitted effect of over 45% in size; also: potency is read from the fitted curve at half-maximal effect
Outline: as §2

[11] = qHTS assay to identify small molecule HDAC inhibitors (AID 1259364); also: top concentration of the series differs between compounds; nearly all actives have a fitted effect of over 45% in size
Outline: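 Wild-type HCT-116 cells, plated overnight at 37 C, exposed to compounds 2 hr at 37 C; luminogenic HDAC-Glo substrate then added 30 min at room temperature. Luminescence reports relative endogenous class I/II HDAC activity.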

[12] = qHTS assay to identify small molecule HDAC inhibitors - cell viability counter screen (AID 1259365)
Outline: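 Wild-type HCT-116 cells, 1,500/well, cultured overnight, then compound-treated 2 h at 37 C. Viability measured as ATP luminescence with CellTiter-Glo after 30 min at room temperature.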

[13] = qHTS assay to identify small molecule agonists of the sonic hedgehog signaling (Shh) pathway - cell viability counter screen (AID 1259366); also: nearly all actives have a fitted effect of over 50% in size; also: potency is read from the fitted curve at half-maximal effect
Outline: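 NIH/3T3-derived Gli1-Luc reporter cells, 2,000 per well, received compound after 4 h and were treated about 23 h at 37C. Viability measured in the same wells by CellTiter-Fluor fluorescence after 1 h.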

[14] = qHTS assay to identify small molecule antagonists of the sonic hedgehog signaling (Shh) pathway - cell viability counter screen (AID 1259367); also: nearly all actives have a fitted effect of over 55% in size; also: potency is read from the fitted curve at half-maximal effect
Outline: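 Seed 3T3 Gli1-Luc cells at 2,000 per well; incubate 4 hr; add compound in DMSO, then conditioned medium; incubate at 37C with 5% CO2; add CellTiter-Fluor after 23 hr; read fluorescence 1 hr later.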

[15] = qHTS assay to identify small molecule agonists of the sonic hedgehog signaling (Shh) pathway (AID 1259368; calls by dose curve;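 also: NIH/3T3-derived 3T3Gli1-Luc cells carrying a stable Gli1-driven firefly luciferase reporter; series mostly up to about 92 µM; nearly all actives have a fitted effect of over 15% in size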)
Outline: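 NIH/3T3-derived 3T3Gli1-Luc cells with stably integrated Gli1-driven firefly luciferase, 2,000 cells/well, compounds added after 4 hr. Incubated 24 hr at 37C, 5% CO2; luminescence read after 30 min with luciferase reagent at room temperature.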

[16] = qHTS assay to identify small molecule antagonists of the estrogen receptor alpha (ER-alpha) signaling pathway using the BG1 cell line in the presence of 0.1 nM 17-beta-estradiol - cell viability counter screen (AID 1259241); also: nearly all actives have a fitted effect of over 40% in size
Outline: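 VM7Luc4E2 cells (endogenous full-length ER-alpha, 4xERE-luciferase), cultured 5 days in charcoal-stripped serum, exposed to compounds with 0.1 nM 17beta-estradiol (final) for 22 hr at 37C. Viability read in same wells as live-cell protease fluorescence after 30 min.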

[17] = qHTS assay to identify small molecule antagonists of the androgen receptor (AR) signaling pathway using the MDA cell line in the presence of 0.5 nM R1881 - cell viability counter screen (AID 1259242); also: nearly all actives have a fitted effect of over 45% in size
Outline: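 MDA-kb2 cells (MMTV-luciferase, AR/GR responsive) were treated with compounds plus 0.5 nM R1881 (final) for 16 hr at 37C, 0% CO2. Viability was then read in the same wells as live-cell protease fluorescence (CellTiter-Fluor, 30 min).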

[18] = molecular target: Androgen receptor (Homo sapiens) (UniProt P10275); assay: qHTS assay to identify small molecule antagonists of the androgen receptor (AR) signaling pathway using the MDA cell line in the presence of 0.5 nM R1881 (AID 1259243); also: nearly all actives have a fitted effect of over 50% in size; also: potency is read from the fitted curve at half-maximal effect
Outline: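 MDA-kb2 cells (MMTV-luciferase, responsive to AR and GR) at 3,000/well, rested 5 h at 37C, 0% CO2, then given compounds plus 0.5 nM R1881 (final) for 16 hr. Luciferase read with ONE-Glo after 30 min at room temperature.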

[19] = molecular target: Estrogen receptor (Homo sapiens) (UniProt P03372); assay: qHTS assay to identify small molecule antagonists of the estrogen receptor alpha (ER-alpha) signaling pathway using the BG1 cell line in the presence of 0.1 nM 17-beta-estradiol (AID 1259244); also: nearly all actives have a fitted effect of over 50% in size
Outline: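 VM7Luc4E2 cells (endogenous full-length ER-alpha, 4×ERE-luciferase), kept 5 days in phenol red-free, charcoal-stripped FBS medium; 4,000 cells/well. Compounds added with 0.1 nM (final) 17beta-estradiol, 22 hr at 37C; luminescence read with ONE-Glo after 30 min.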

Estrogen receptor (Homo sapiens), sequence (P03372 whole entry, looked up): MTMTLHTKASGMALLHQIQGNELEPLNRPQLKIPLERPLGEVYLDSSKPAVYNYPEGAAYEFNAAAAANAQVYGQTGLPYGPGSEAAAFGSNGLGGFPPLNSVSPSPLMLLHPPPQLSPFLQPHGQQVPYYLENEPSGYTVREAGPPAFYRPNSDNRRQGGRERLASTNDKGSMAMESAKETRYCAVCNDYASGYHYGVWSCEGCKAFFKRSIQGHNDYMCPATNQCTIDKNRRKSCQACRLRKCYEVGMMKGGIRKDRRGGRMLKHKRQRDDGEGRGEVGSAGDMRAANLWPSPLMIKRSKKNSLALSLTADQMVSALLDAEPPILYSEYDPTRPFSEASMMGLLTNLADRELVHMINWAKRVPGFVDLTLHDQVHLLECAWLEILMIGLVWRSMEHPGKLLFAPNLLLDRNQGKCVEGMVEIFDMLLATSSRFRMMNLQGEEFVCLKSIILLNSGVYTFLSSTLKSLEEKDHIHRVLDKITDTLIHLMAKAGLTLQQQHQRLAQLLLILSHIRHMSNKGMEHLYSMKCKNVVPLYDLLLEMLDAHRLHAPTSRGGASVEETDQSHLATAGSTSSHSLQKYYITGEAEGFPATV
Androgen receptor (Homo sapiens), sequence (P10275 whole entry, looked up): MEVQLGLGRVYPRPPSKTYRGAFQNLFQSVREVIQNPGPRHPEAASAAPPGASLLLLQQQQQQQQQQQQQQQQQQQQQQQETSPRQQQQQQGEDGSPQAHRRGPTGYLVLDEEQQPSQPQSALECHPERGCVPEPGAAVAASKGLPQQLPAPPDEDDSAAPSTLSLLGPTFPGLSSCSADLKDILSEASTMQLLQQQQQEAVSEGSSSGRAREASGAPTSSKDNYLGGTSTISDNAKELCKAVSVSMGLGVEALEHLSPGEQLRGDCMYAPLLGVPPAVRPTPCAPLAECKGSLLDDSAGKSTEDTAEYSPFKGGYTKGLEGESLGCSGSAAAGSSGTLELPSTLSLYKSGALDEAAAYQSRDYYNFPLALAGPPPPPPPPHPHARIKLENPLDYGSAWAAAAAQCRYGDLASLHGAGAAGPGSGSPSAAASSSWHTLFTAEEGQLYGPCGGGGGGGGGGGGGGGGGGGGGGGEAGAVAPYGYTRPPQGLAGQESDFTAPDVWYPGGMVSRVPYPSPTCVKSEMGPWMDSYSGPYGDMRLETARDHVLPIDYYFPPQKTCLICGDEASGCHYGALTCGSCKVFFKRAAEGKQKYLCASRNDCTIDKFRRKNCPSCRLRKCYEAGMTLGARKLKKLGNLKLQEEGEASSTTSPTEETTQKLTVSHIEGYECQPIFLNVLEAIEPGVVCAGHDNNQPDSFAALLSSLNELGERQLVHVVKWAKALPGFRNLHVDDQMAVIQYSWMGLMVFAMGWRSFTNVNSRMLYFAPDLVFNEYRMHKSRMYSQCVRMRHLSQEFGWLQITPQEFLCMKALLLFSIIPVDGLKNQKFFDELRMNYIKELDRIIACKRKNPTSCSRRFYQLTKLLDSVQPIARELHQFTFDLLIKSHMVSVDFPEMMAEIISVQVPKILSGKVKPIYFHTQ

Row | SMILES | Potency [1] | Potency [2] | Potency [3] | Potency [4] | Potency [5] | Potency [6] | Potency [7] | Potency [8] | Potency [9] | Potency [10] | Potency [11] | Potency [12] | Potency [13] | Potency [14] | outcome [15] | Potency [16] | Potency [17] | Potency [18] | Potency [19]
1 | CCOc1ccc(N=Nc2ccc(/C=C/c3ccc(N=Nc4ccc(OCC)cc4)cc3S(=O)(=O)O)c(S(=O)(=O)O)c2)cc1 | inactive | inactive | inactive | inactive | inactive | inactive | inactive | inactive | inactive | inactive | inactive | inactive | 30.2 µM (active) | 21.4 µM (active) |  |  |  |  | 
2 | CCOC(=O)C(F)(F)F | inactive | inactive | inactive | inactive | inactive | inactive | inactive | inactive | inactive | inactive |  | inactive | inactive | inactive | inactive |  |  |  | 
3 | CC(COCCO)OCCO (centres undefined) | inactive | inactive | inactive | inactive | inactive | inactive | inactive |  | inactive | inactive | inactive | inactive | inactive | inactive |  | inactive | inactive | inactive | 
4 | CCCCCC[C@@H](O)C/C=C\CCCCCCCC(=O)OC | inactive | inactive | inactive | inactive | inactive | inactive | inactive | inactive |  | inactive | inactive | inactive | inactive |  | inactive | inactive |  | inactive | inactive
5 | CCCCCCCN | inactive | inactive | inactive | inactive | inactive | inactive | inactive | inactive |  | inactive | inactive | inactive |  | inactive | inactive | inactive | inactive |  | inactive
6 | CN(C)CCCN1c2ccccc2Sc2ccccc21 | inactive | inactive | 23.9 µM (active) | inactive | inactive | inactive | inactive | inactive |  | inactive | inactive | inactive |  |  |  | inactive | inactive |  | 
7 | CCCCCCCCCCCCCCOS(=O)(=O)O | 43.6 µM (active) | inactive | 38.9 µM (active) | 21.9 µM (active) | inactive | inactive | inactive |  | inactive |  | inactive |  | inactive | inactive | inactive | inactive | inactive |  | inactive
8 | Cc1cccc(Nc2ccccc2)c1 | 34.7 µM (active) | inactive | 38.9 µM (active) | inactive | inactive | inactive |  | inactive | inactive | 49 µM (active) | inactive | inactive |  | inactive | inactive |  | inactive | 24.3 µM (active) | 
